According to ChEMBL document CHEMBL3988442, “University of Dundee, Small-Polar-MMV Screening Library” (2021):
The campaign covered roughly 69,000 compounds. About 950 (1.4%) showed an effect of 50% or more. Shown is part of a subset that was picked to be rich in strong results.

The compounds below were run on Mycobacterium tuberculosis (assay: Cornell M. t heat shock assay; also: in the data most compounds retested in dose-response had high values).
Format: functional, organism-based
Parameters: dose or concentration left out as unconfirmed

SMILES	Percent Effect [%]
CN(C)[C@@H]1CN(C(=O)Cc2ccc(F)cc2)[C@@H]2CCCO[C@H]12.O=C(O)C(F)(F)F	-22.98
COCC1Cn2nnc(-c3cnn(C)c3)c2CN1Cc1ccsc1.O=C(O)C(F)(F)F (configuration not stated)	14.81
O=C(NCC1CC1)[C@H]1C[C@@H]2CCN(Cc3ccc4c(c3)OCO4)C[C@@H]2O1.O=C(O)C(F)(F)F	-28.42
C1CN(CC2CC2)C(COCC2CC2)c2nnn(CC3CC3)c21.O=C(O)C(F)(F)F (configuration not stated)	-14.94
COc1ccc(CN(Cc2cccnc2)CC2CCCO2)c(OC)c1.O=C(O)CC(O)(CC(=O)O)C(=O)O (configuration not stated)	5.923
O=C(NCCCNc1ccc(C(F)(F)F)cn1)c1ccc(F)cc1	26.36
O=C1C[C@H]2CC[C@@H](CN1)N2c1cc(-c2ccccc2F)nc2ccnn12	8.242
Cc1cc(NCCCC(F)(F)F)n2nc(C)cc2n1	87.73
COCCCNC(=O)CN(C)C(=O)c1ccccc1O	-10.97
Cc1ccc(-c2nc(CNCCn3cccn3)cs2)o1	26.99
O=C(NC(Cc1ccsc1)c1nccs1)C1CC1 (configuration not stated)	-16.41
O=C(Nc1ccccc1)N1C[C@H]2C[C@H](C(=O)N3CCCC3)[C@@H](C1)O2	-25.79
CCN(Cc1cccc(Cl)c1)Cc1ncc(C(C)(C)C)o1	-28.51
Cc1ccc2c(n1)N(CC1CC1)CCN(C(=O)c1ccncc1F)C2.O=C(O)C(F)(F)F.O=C(O)C(F)(F)F	-13.11
CCCc1nc(CNC(C)Cn2cccn2)cs1 (configuration not stated)	69.81
CCn1nc(C)c(CN(C)S(=O)(=O)c2cnn(C)c2)c1C	0.2173
Oc1cc(C2CCCCN2Cc2ccsc2)nc(-c2ccncc2)n1 (configuration not stated)	-9.132
O=C(O)C(F)(F)F.O=C(O)C(F)(F)F.O=C(O)C(F)(F)F.c1ccc(CN2CC[C@]3(C[C@@H](Oc4ccccn4)CO3)C2)nc1	-28.12
CCOC1COC2(CCN(Cc3ccc(F)cc3)CC2)C1.O=C(O)C(F)(F)F (configuration not stated)	-14.13

SMILES	Percent Effect [%]
Cc1cc(N(C)C)nc(C2CCCN2)n1.Cl.Cl (configuration not stated)	-13.2
Cc1cccc(CN2CCC(NS(C)(=O)=O)CC2)n1	10.63
CC(C)CS(=O)(=O)N1C[C@H]2C[C@H](C(=O)N3CCCC3)[C@@H](C1)O2	18.86
CO[C@@H]1CCN(Cc2ccoc2)[C@H]1Cc1ccccc1.O=C(O)C(F)(F)F	14.91
O=C(Nc1ccc(N2CCCC2)nc1)N1CCc2ccccc2C1	58.68
Cc1occc1C(=O)NCC(=O)NCCOc1cccc(Cl)c1	34.75
Cl.O=C(c1ccccc1Cl)N1CCN(CCc2ccccn2)CC1	-2.792
O=C(O)C(F)(F)F.O=C(O)C(F)(F)F.c1cc(COC[C@]23COC[C@H]2CN(CC2CCC2)C3)ccn1	-30
CCc1c(C)sc2ncnc(N3CC[C@@H](N4CCC(O)CC4)[C@H](O)C3)c12	10.29
O=C(O)C(F)(F)F.O=C([C@@H]1CCO[C@@H]2CCN(Cc3ccc(F)cc3)C[C@H]21)N1CCCCO1	-25.18
O=C(c1ccon1)N1CCc2ncnc(NCc3cccnc3)c2CC1	1.572
COc1ccccc1CN1CC(O)CN(C(=O)OCC(C)C)CC1=O (configuration not stated)	1.526
Cc1oncc1C(=O)N[C@@H]1CN(Cc2ccco2)C[C@@H]2CCCO[C@@H]21.O=C(O)C(F)(F)F	4.265
CCOc1nc2cccnc2n(CC(=O)NCCOC)c1=O	5.103
CCc1nnc(CN(C)c2nc(C3CCCC3)nc3c2cnn3C)o1	-3.006
O=C(C1CCCCC1)N1C[C@@H]2CCN(c3cnccn3)C[C@@H]2C1.O=C(O)C(F)(F)F	23.71
CC(=O)N1[C@H](Cn2cncn2)C[C@@H]2CN(S(C)(=O)=O)CC[C@@H]21	-11.62
CCc1nnc2n1CCN(Cc1ncc(-c3ccc(Cl)cc3)o1)C2	-1.022
Cc1nc(C)n(CC2CCCN2Cc2nc(N)c3ccccc3n2)n1 (configuration not stated)	90.98

SMILES	Percent Effect [%]
O=C(O)C(F)(F)F.O=C(O)C(F)(F)F.O=C1CC[C@]2(CC[C@@H](NCc3cccnc3)CC2)N1Cc1ccccc1	-11.79
CN(C)C(=O)[C@H]1CO[C@H]2CCN(c3ncc(F)cn3)C[C@H]2C1.O=C(O)C(F)(F)F	5.292
Cc1cc(CN2C[C@H]3CC[C@@H]2CN(C2Cc4ccccc4C2)C3)on1	16.59
Oc1cc(C2CCCCN2Cc2cccs2)nc(-c2ccccn2)n1 (configuration not stated)	103.7
COCC1Cn2nnc(-c3cnn(C)c3)c2CN1Cc1cccs1.O=C(O)C(F)(F)F (configuration not stated)	17.22
O=C(O)C(F)(F)F.O=C1COC2(CCN(C(=O)c3ccco3)CC2)CN1Cc1cccnc1	-2.228
Cc1cnc(CNC(=O)[C@@]23CCO[C@@H]2CCN(C2CCCC2)C3)cn1.O=C(O)C(F)(F)F	35.39
O=C1CCNC(=O)N1CC(=O)N1CCC1c1ccc(F)cc1 (configuration not stated)	51.34
Cc1cs/c(=N\C(=O)c2c3c(nc4onc(C)c24)CCC3)[nH]1	-0.1888
Cl.c1cncc(CNCc2cccs2)c1	5.045
CC(C)Cc1nc(CN2CCc3onc(-c4cccc(F)c4)c3C2)no1	52.2
COc1cccc(C(=O)N2C[C@H]3CC[C@@H]2CN(Cc2cscn2)C3)c1	-27.99
Cc1ccc(CN(CCCn2ccnc2)Cc2c[nH]nc2C(C)(C)C)s1.O=C(O)CC(O)(CC(=O)O)C(=O)O	9.157
CN(CCc1ccccc1)Cc1nc2c(cnn2C)c(=O)[nH]1	14.44
CCCOC1CCCN(c2nc(CC)nc3c2cnn3C)C1 (configuration not stated)	77.82
Cc1nnc([C@@]23CCO[C@@H]2CCN(S(C)(=O)=O)C3)o1	-10.32
O=C(CN1CCCC1Cn1cncn1)Nc1cccnc1 (configuration not stated)	62.16
Cc1cnc(NC(=O)c2cccc(CN(C)Cc3ncccc3C)c2)s1	62.95
CC(C)c1cc(NCC(O)c2ccc(F)cc2)n2nccc2n1 (configuration not stated)	13.68
